# Assay results reported in PubChem BioAssay (NCATS).
# Results filed as inconclusive are left out. A call without a number means that no potency is given here. The source made the active and inactive calls. Unless noted, calls come from the whole dose curve; as a rule, active = well fitted curve in the direction sought with a large enough effect; inconclusive = small, poorly fitted or top-dose-only effect, or another doubt; inactive = no such curve, though single readings can be large; an effect the other way counts as inactive or inconclusive. Where a SMILES comes first, the peptide text is derived from it. [ ]: non-standard residue; d: D form. dPhe(4-Cl) = N[C@H](Cc1ccc(Cl)cc1)C(=O)O; d2Nal = N[C@H](Cc1ccc2ccccc2c1)C(=O)O; dCit = NC(=O)NCCC[C@@H](N)C(=O)O; d3Pal = N[C@H](Cc1cccnc1)C(=O)O
# System: not listed separately
# Assay: Primary qHTS for inhibitors of nuclear receptor binding SET domain protein 2 (NSD2) in an RCH-ACV wild type WT cells (2C) (AID 1645877); note: nearly all actives have a fitted effect of over 70% in size
# Conditions: RCH-ACV (leukaemia line) NSD2 WT (2C) viability, CellTiter-Glo, 72 h; series mostly up to 44.9 µM
Structure (SMILES),outcome,Potency
CC(=O)N[C@@H](CCCCN)C(=O)N(C)[C@@H](CC(C)C)C(=O)N[C@H](C(=O)N(C)[C@@H](Cc1ccccc1)C(=O)N[C@H](Cc1ccccc1)C(N)=O)C(C)C,inactive [at 4.96 µM],–
CC(=O)O[C@@H]1c2c(C)coc2C(=O)[C@@]23O[C@@H]2CC[C@H](C)[C@@]13C,–,inactive
CC(=O)O[C@@H]1[C@@H](O)[C@H](O[C@H]2CC[C@]34C[C@]35CC[C@]3(C)[C@@H]([C@@]6(C)CC[C@@H](C(C)(C)O)O6)[C@@H](O)C[C@@]3(C)[C@@H]5C[C@H](O[C@@H]3O[C@H](CO)[C@@H](O)[C@H](O)[C@H]3O)[C@H]4C2(C)C)OC[C@H]1O,–,inactive
C[C@@H]1C(=O)OC[C@H]2C(C(=O)O)=C[C@@H]3CC(C)(C)C[C@]312,–,inactive

# Molecular target: Catechol O-methyltransferase (Homo sapiens) (UniProt P21964)
# Assay: Confirmatory Screen for Target Class Profiling of Small Molecule Inhibitors of Methyltransferases (AID 1745852; calls by dose curve)
# Conditions: MTase-Glo luminescence, SAH detection, recombinant enzyme; measured here: COMT max response; stronger effect = lower value
# Catechol O-methyltransferase (Homo sapiens), sequence (P21964 whole entry, looked up): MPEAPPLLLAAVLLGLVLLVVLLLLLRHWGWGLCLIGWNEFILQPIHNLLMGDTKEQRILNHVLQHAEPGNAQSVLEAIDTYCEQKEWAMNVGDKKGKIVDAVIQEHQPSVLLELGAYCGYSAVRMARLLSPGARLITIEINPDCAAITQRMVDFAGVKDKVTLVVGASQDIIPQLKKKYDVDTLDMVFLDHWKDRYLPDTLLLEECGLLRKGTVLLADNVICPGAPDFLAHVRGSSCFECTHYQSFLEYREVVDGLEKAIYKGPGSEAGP
row,Structure (SMILES),activity
1,C=C1C(=O)O[C@@H]2/C=C(\C)C(=O)/C=C/[C@](C)(O)C[C@@H](OC(=O)C(C)C)[C@@H]12,-80.2%
2,C[C@]12C[C@@H](O)[C@@H]3C[C@@]1(O[C@@H]1O[C@H](CO)[C@@H](O)[C@H](O)[C@H]1O)[C@]3(COC(=O)c1ccccc1)C(=O)O2,-66.1%
3,C=C(C(=O)O)C1CC(O)C2(C)CCCC(=C)C2C1 (stereo not drawn),-51%
4,CC1=C(C(=O)OCc2ccccc2)C(c2ccc(-c3ccccc3)cc2)NC(=O)N1CCCCCC(=O)O (stereo not drawn),-3.43%
5,COc1cc2c(cc1OC)N1C(=O)C[C@]34C=CCN5CC[C@@H]2[C@@H](CC3)[C@]514,-18.8%

# Molecular target: Guanidinoacetate N-methyltransferase (Homo sapiens) (UniProt Q14353)
# Assay: as above
# Conditions: MTase-Glo luminescence, SAH detection, recombinant enzyme; activity change, negative = inhibition: at 57.3 µM (top of the series) unless noted; series mostly up to 57.3 µM
Structure (SMILES),"activity change, negative = inhibition",Potency
C=C1C(=O)O[C@@H]2/C=C(\C)C(=O)/C=C/[C@](C)(O)C[C@@H](OC(=O)C(C)C)[C@@H]12,-3.22%,–
C[C@]12C[C@@H](O)[C@@H]3C[C@@]1(O[C@@H]1O[C@H](CO)[C@@H](O)[C@H](O)[C@H]1O)[C@]3(COC(=O)c1ccccc1)C(=O)O2,0.459% [at 29.8 µM],–
C=C(C(=O)O)C1CC(O)C2(C)CCCC(=C)C2C1 (stereo not drawn),0%,–
CC1=C(C(=O)OCc2ccccc2)C(c2ccc(-c3ccccc3)cc2)NC(=O)N1CCCCCC(=O)O (stereo not drawn),0%,–
COc1cc2c(cc1OC)N1C(=O)C[C@]34C=CCN5CC[C@@H]2[C@@H](CC3)[C@]514,–,inactive

# Molecular target: Nicotinamide N-methyltransferase (Homo sapiens) (UniProt P40261)
# Assay: as above
# Conditions: MTase-Glo luminescence, SAH detection, recombinant enzyme; measured here: NNMT max response; stronger effect = lower value
# Nicotinamide N-methyltransferase (Homo sapiens), sequence (P40261 whole entry, looked up): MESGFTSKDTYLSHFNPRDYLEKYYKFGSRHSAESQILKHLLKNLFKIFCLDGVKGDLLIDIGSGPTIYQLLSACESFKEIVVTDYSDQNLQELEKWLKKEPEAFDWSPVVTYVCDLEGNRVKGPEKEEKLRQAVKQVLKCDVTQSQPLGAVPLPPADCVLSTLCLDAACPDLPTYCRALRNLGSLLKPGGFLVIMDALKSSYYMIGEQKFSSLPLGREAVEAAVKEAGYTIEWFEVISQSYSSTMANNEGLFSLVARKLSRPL
row,Structure (SMILES),activity
1,C=C1C(=O)O[C@@H]2/C=C(\C)C(=O)/C=C/[C@](C)(O)C[C@@H](OC(=O)C(C)C)[C@@H]12,-1.46%
2,C[C@]12C[C@@H](O)[C@@H]3C[C@@]1(O[C@@H]1O[C@H](CO)[C@@H](O)[C@H](O)[C@H]1O)[C@]3(COC(=O)c1ccccc1)C(=O)O2,0%
3,C=C(C(=O)O)C1CC(O)C2(C)CCCC(=C)C2C1 (stereo not drawn),4.87%
4,CC1=C(C(=O)OCc2ccccc2)C(c2ccc(-c3ccccc3)cc2)NC(=O)N1CCCCCC(=O)O (stereo not drawn),-35.4%
5,COc1cc2c(cc1OC)N1C(=O)C[C@]34C=CCN5CC[C@@H]2[C@@H](CC3)[C@]514,1.78%

# Molecular target: Phenylethanolamine N-methyltransferase (Homo sapiens) (UniProt P11086)
# Assay: as above
# Conditions: MTase-Glo luminescence, SAH detection, recombinant enzyme; measured here: PNMT max response; stronger effect = lower value
# Phenylethanolamine N-methyltransferase (Homo sapiens), sequence (P11086 whole entry, looked up): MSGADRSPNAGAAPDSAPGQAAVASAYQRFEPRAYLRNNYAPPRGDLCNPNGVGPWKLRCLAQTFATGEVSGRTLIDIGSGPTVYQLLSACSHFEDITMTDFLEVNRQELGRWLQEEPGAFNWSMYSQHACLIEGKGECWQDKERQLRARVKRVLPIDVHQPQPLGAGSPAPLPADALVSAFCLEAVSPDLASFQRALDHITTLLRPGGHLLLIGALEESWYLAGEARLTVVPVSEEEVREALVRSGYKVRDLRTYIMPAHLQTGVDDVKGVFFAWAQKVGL
row,Structure (SMILES),activity
1,C=C1C(=O)O[C@@H]2/C=C(\C)C(=O)/C=C/[C@](C)(O)C[C@@H](OC(=O)C(C)C)[C@@H]12,-0.934%
2,C[C@]12C[C@@H](O)[C@@H]3C[C@@]1(O[C@@H]1O[C@H](CO)[C@@H](O)[C@H](O)[C@H]1O)[C@]3(COC(=O)c1ccccc1)C(=O)O2,6.78%
3,C=C(C(=O)O)C1CC(O)C2(C)CCCC(=C)C2C1 (stereo not drawn),3.46%
4,CC1=C(C(=O)OCc2ccccc2)C(c2ccc(-c3ccccc3)cc2)NC(=O)N1CCCCCC(=O)O (stereo not drawn),2.18%
5,COc1cc2c(cc1OC)N1C(=O)C[C@]34C=CCN5CC[C@@H]2[C@@H](CC3)[C@]514,3.88%

# Molecular target: Glutathione peroxidase 1 (Homo sapiens) (UniProt P07203)
# Assay: Primary qHTS Assay for Inhibitors of Recombinant Selenoprotein Glutathione Peroxidase 1 (GPX1) (AID 1845191); note: nearly all actives have a fitted effect of over 65% in size; note: potency is the fitted concentration of half-maximal effect
# Conditions: recombinant GPX1, GR-coupled NADPH fluorescence, 15 min; series mostly up to 48.8 µM
# Method in brief: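 GPX1 10 nM, GR 100 nM, GSH 1 mM, NADPH 0.5 mM, CHP 0.5 mM (final). 30-min cpd preincubation, RT. Ex340/Em450 read t=0, t=15 min.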
# Glutathione peroxidase 1 (Homo sapiens), sequence (P07203 whole entry, looked up): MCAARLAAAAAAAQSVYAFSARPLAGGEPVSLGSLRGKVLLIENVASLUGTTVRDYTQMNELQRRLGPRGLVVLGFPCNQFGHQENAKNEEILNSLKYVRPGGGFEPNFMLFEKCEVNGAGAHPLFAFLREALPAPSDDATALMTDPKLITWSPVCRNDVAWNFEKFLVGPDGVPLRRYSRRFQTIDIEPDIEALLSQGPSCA
Structure (SMILES),Potency,"activity, negative = inhibition"
CC(C)(C)Nc1nc(Nc2ccc(C(N)=O)cc2)cc(N)c1C#N,22.7 µM (active),–
CC(=O)c1ccc(O[C@@H]2O[C@H](CO)[C@@H](O)[C@H](O)[C@H]2O)cc1,inactive,–
CCOc1ccc(S(=O)(=O)n2c(C)nc3ccccc32)cc1,inactive,–
O=C(OCC1=CC(O)C2C=CO[C@@H](O[C@@H]3O[C@H](CO)[C@@H](O)[C@H](O)[C@H]3O)C12)c1ccccc1 (stereo partly drawn),inactive,–
CC(=O)N1CCN(Cc2ccc([C@H](C)Nc3nccc(N4C(=O)OC[C@@H]4C(C)C)n3)cc2)CC1,inactive,–
CC[C@@H](O)C[C@@H]1C(C)=C[C@@H]2CCCC[C@@H]2[C@@]1(C)C(=O)O,inactive,–
CC(=O)N[C@@H](CCCCN)C(=O)N(C)[C@@H](CC(C)C)C(=O)N[C@H](C(=O)N(C)[C@@H](Cc1ccccc1)C(=O)N[C@H](Cc1ccccc1)C(N)=O)C(C)C,–,0.986% [at 4.49 µM] (inactive)
COC(=O)c1cc(OC)c(O[C@@H]2O[C@@H](C)[C@H](O)[C@@H](O)[C@H]2O)c(OC)c1,inactive,–
CN=C(N)NCCCCC/C=C(/C)CC(C)C1OC(=O)C(C)C(O)/C=C/C(C)C(O)CC(O)C(C)C(O)CCC(C)C(O)CC2(O)OC(CC(OC(=O)CC(=O)O)CC(O)CC(O)C(C)C(O)/C(C)=C/CCC1C)CC(O)C2O (stereo not drawn),inactive,–
CC(=O)O[C@@H]1c2c(C)coc2C(=O)[C@@]23O[C@@H]2CC[C@H](C)[C@@]13C,inactive,–
CC1(C)C2CC(OC3OC(COC4OCC(O)(CO)C4O)C(O)C(O)C3O)C1(C)CC2O (stereo not drawn),inactive,–
C=C1C[C@]23C[C@H]1CC[C@H]2[C@@]12CC[C@H](O)[C@@](C)(C(=O)O1)[C@H]2[C@@H]3C(=O)O,inactive,–
C[C@H]1C(=O)N2c3ccccc3[C@@]3(O)C[C@@H]4C(=O)N[C@](C)(c5nc6ccccc6c(=O)n54)N1[C@@H]23,inactive,–
C=C(C(=O)O)C1CC2=C(C)CCCC2(C)C[C@@H]1O (stereo partly drawn),inactive,–
COC(=O)c1ccccc1O[C@@H]1O[C@H](CO)[C@@H](O)[C@H](O)[C@H]1O[C@@H]1O[C@@H](C)[C@H](O)[C@@H](O)[C@H]1O,inactive,–
COC(=O)C1=CO[C@@H](O[C@@H]2O[C@H](CO)[C@@H](O)[C@H](O)[C@H]2O)[C@@H]2C(CO)=CC[C@]12O,inactive,–
C=C1C(=O)O[C@@H]2/C=C(\C)C(=O)/C=C/[C@](C)(O)C[C@@H](OC(=O)C(C)C)[C@@H]12,inactive,–
C=C1C(=O)OC2CC(C)=C(C(C)CCCO)C(O)C12 (stereo not drawn),inactive,–
CO[C@H]1/C=C/[C@@](C)(O)/C=C/C(=O)O[C@H](C)[C@@H](C)CC/C=C/1C,inactive,–
CC/C=C\CC1C(=O)C=CC1(CCCCCCCC(=O)O)OC(C)=O (stereo not drawn),inactive,–

Structure (SMILES),Potency,"activity, negative = inhibition"
CCCCNc1ncc2c(-c3ccc(F)cc3)nn(CC3CCC(N)CC3)c2n1 (stereo not drawn),inactive,–
O=C1CCC(=O)N(O)CCCCCNC(=O)CCC(=O)N(O)CCOCCNC(=O)CCC(=O)N(O)CCCCCN1,inactive,–
C/C=C1\[C@H](O[C@@H]2O[C@H](CO)[C@@H](O)[C@H](O)[C@H]2O)OC=C2C(=O)OCCc3ccc(O)c(c3)Oc3ccc(cc3)CCOC(=O)C[C@H]21,inactive,–
C=C1CCC2C(C)(C)C(O)CCC2(C)C1CCC(C)CCOC(C)=O (stereo not drawn),inactive,–
C[C@]12C[C@@H](O)[C@@H]3C[C@@]1(O[C@@H]1O[C@H](CO)[C@@H](O)[C@H](O)[C@H]1O)[C@]3(COC(=O)c1ccccc1)C(=O)O2,inactive,–
C=C(C(=O)O)C1CC(O)C2(C)CCCC(=C)C2C1 (stereo not drawn),inactive,–
C[C@@H]1O[C@@H](OC[C@H]2O[C@@H](OC(CCCCc3ccc(O)cc3)CCc3ccc(O)cc3)[C@H](O)[C@@H](O)[C@@H]2O)[C@H](O)[C@H](O)[C@H]1O (stereo partly drawn),inactive,–
COc1c2cc(c(O)c1OC)-c1cc(ccc1O)CCC(O)CCCC2 (stereo not drawn),inactive,–
CC1(C)CCC[C@]2(C)[C@H]3CC(=O)O[C@]3(C)CC[C@@H]12,inactive,–
CC(=O)OC[C@@]12C(=O)C[C@@H](C)[C@]3(C[C@@H](c4ccoc4)O[C@H]3OC(C)=O)[C@H]1CCC[C@]21CO1,inactive,–
C=C1C(OC(C)=O)CCC2(C)CC3(OC)OC(=O)C(C)=C3CC12 (stereo not drawn),inactive,–
Nc1ncnc2c([C@@H]3N[C@H](CO)[C@@H](O)[C@H]3O)c[nH]c12,inactive,–
CC(=O)N[C@H](Cc1ccc2ccccc2c1)C(=O)N[C@H](Cc1ccc(Cl)cc1)C(=O)N[C@H](Cc1cccnc1)C(=O)N[C@@H](CO)C(=O)N[C@@H](Cc1ccc(O)cc1)C(=O)N[C@H](CCCNC(N)=O)C(=O)N[C@@H](CC(C)C)C(=O)N[C@@H](CCCN=C(N)N)C(=O)N1CCC[C@H]1C(=O)N[C@H](C)C(N)=O (Ac-[d2Nal][dPhe(4-Cl)][d3Pal]SY[dCit]LRP[dA]-NH2),inactive,–
C[C@@]12CC[C@@H]3[C@@](CC[C@H]4[C@@]3(C)CCC[C@@]4(C)C(=O)O)(CC1=O)C2,inactive,–
CC(=O)O[C@@H]1[C@@H](O)[C@H](O[C@H]2CC[C@]34C[C@]35CC[C@]3(C)[C@@H]([C@@]6(C)CC[C@@H](C(C)(C)O)O6)[C@@H](O)C[C@@]3(C)[C@@H]5C[C@H](O[C@@H]3O[C@H](CO)[C@@H](O)[C@H](O)[C@H]3O)[C@H]4C2(C)C)OC[C@H]1O,inactive,–
CC1=C(C(=O)OCc2ccccc2)C(c2ccc(-c3ccccc3)cc2)NC(=O)N1CCCCCC(=O)O (stereo not drawn),inactive,–
COc1cc2c(cc1OC)N1C(=O)C[C@]34C=CCN5CC[C@@H]2[C@@H](CC3)[C@]514,inactive,–
C[C@@H]1C(=O)OC[C@H]2C(C(=O)O)=C[C@@H]3CC(C)(C)C[C@]312,inactive,–
COC(=O)C1=CO[C@@H](O[C@@H]2O[C@H](CO)[C@@H](O)[C@H](O)[C@H]2O)[C@@H]2C(COC(C)=O)=C[C@H](O)[C@H]12,inactive,–
